Test [1] is described as follows: antimalarial activity against Dd2 strain (AID 2302;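 active = growth inhibition above 50% at the single 2 µM test dose, taken to imply half-maximal potency below 2 µM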;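 also: 0% = DMSO untreated growth and 100% = chloroquine plus artemisinin killed control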). Conditions: P. falciparum Dd2 in RBCs, LDH growth readout, 72 h; at 2 µM; stronger effect = higher value.
Test [2] addresses L-lactate dehydrogenase (Plasmodium falciparum (isolate CDC / Honduras)) (UniProt Q27743). The test is described as follows: PfLDH activity inhibition – cell lysate, 3D7 strain, counter-screen for P. falciparum growth inhibition project (AID 2304).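 Also: 0% = vehicle and 100% = reference inhibitor.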 The note with it: P. falciparum 3D7 crude extract, LDH APAD/NBT absorbance; at 2 µM; stronger effect = higher value. In general terms: The purpose of a counterscreen is to sort out artefacts and off-target activity.

The nature of test [3]: inhibition of 3D7 malaria parasite growth – strain 3D7 (AID 2306).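 Also: 0% = DMSO wells and 100% = chloroquine plus artemisinin control wells.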 Conditions: P. falciparum 3D7 erythrocytic growth, LDH absorbance, 72 h; at 2 µM; stronger effect = higher value.
Test [4] in a line: P. berghei load reduction in hepatocytes – cell-based, HepG2, luciferase luminescence, HepG2 viability, primary screen (AID 624349; in the data active = parasite load remaining mostly below about 12%, no sharp cut-off; inactive = mostly above about 10%;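 also: 100% = mean of DMSO negative control wells on the same plate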). Conditions: P. berghei liver stage in HepG2, luciferase luminescence, concentration not given here; parasite load remaining: stronger effect = lower value; viability: measured here: HepG2 viability without parasites.
In test [5] the test system is Neuropilin-2 / VEGF-C interaction (human). The experiment in a line: small molecules blocking Neuropilin-2/VEGF-C interaction – biochemical, microplate binding format, z-score (AID 743281). Conditions: microplate NRP2/VEGF-C binding assay; stronger effect = lower value.
Test [6] addresses Calcium-dependent protein kinase 1 (Plasmodium falciparum (isolate 3D7)) (UniProt P62344). The experiment in a line: PfCDPK1 kinase inhibitors, biochemical, TCAMS library (AID 1159585; cut-off not given, nearly all actives have IC50 up to about 0.98 µM;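 also: inhibitors leave more ATP so luminescence rises with inhibition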). The note with it: recombinant PfCDPK1, Kinase-Glo ATP depletion luminescence. (Kinase-Glo measures the ATP left after a reaction by luminescence.)
Test [7] has as its target Plasmodium falciparum protein kinase 6 (PK6, PF3D7_1337100) (UniProt Q8IDW1). The test is described as follows: PfPK6 kinase inhibitors, biochemical, TCAMS library (AID 1159586). Conditions: recombinant PfPK6, Kinase-Glo ATP depletion luminescence.
Test [8] concerns the target Protein kinase 7 (PK7), Plasmodium falciparum 3D7 (PF3D7_0213400) (UniProt Q7YTF7). The experiment in a line: inhibition of Plasmodium PK7 catalytic activity – biochemical, TCAMS antimalarial set, Kinase-Glo luminescence (AID 1159587). The note with it: recombinant PfPK7, Kinase-Glo ATP depletion luminescence.
In test [9] the target is Calcium-dependent protein kinase 4 (Plasmodium falciparum (isolate 3D7)) (UniProt Q8IBS5). The experiment in a line: PfCDPK4 kinase inhibitors, biochemical, TCAMS library (AID 1159588; cut-off not given, nearly all actives have IC50 up to about 0.91 µM). Conditions: recombinant PfCDPK4, Kinase-Glo ATP depletion luminescence.
Calcium-dependent protein kinase 4 (Plasmodium falciparum (isolate 3D7)), sequence (Q8IBS5 whole entry, looked up): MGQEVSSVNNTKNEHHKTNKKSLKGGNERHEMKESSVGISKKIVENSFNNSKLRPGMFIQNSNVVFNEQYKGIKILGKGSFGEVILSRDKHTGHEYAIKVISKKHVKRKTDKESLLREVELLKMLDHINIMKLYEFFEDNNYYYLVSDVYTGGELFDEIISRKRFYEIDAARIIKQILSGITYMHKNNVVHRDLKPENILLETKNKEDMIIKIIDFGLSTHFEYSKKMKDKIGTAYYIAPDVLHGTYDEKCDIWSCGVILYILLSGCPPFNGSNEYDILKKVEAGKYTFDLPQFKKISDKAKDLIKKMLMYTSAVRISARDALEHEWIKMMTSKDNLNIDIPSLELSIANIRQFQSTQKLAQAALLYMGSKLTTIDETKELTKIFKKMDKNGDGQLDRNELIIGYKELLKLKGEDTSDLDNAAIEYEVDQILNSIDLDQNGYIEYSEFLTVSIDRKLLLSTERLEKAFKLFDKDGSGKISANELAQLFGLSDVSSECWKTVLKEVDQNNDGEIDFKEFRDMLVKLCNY
Test [10] addresses ATP-dependent translocase ABCB1 (Homo sapiens) (UniProt P08183). The test is described as follows: P-glycoprotein substrate transport blockade – cell-based (AID 377; in the data active = fluorescence slope change above about 50%). The note with it: MDR1-expressing cells, fluorescent substrate accumulation slope; stronger effect = higher value; concentration not given here.
A short description of test [11]: viability loss in pontine glioma line – cell-based, SU-DIPG-IV, MIPE4.0, CellTiter-Glo, qHTS, dose response (AID 1347063; cut-off not given, nearly all actives have AC50 up to about 30 µM;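 also: compound exposure lasted 48 hours before the viability readout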). The note with it: CellTiter-Glo ATP luminescence.
The nature of test [12]: growth inhibition, single agents and combos, LFS_MB_1R, cell-based, cisplatin or BGB combos, synergistic combos for chromothripsis tumors (AID 1671452; in the data active = inhibition above about 80%;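 also: cells exposed for 96 hours before readout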). Conditions: LFS_MB_1R medulloblastoma cells, stronger effect = higher value.
The nature of test [13]: growth inhibition, single agents and combos, CRL2098, cell-based, BGB or cisplatin IC20 combos, synergistic combos for chromothripsis tumors (AID 1671454; in the data active = inhibition above about 80%;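 also: cells exposed for 96 h before readout; 0% = vehicle DMSO and 100% = killing by high DMSO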). The note with it: CRL2098 osteosarcoma cells, drug combinations, stronger effect = higher value.
Test [14] in a line: growth inhibition, single agents and combos, HD-MB03, cell-based, BGB or cisplatin IC20 combos, synergistic combos for chromothripsis tumors (AID 1671455; in the data active = inhibition above about 83%;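 also: 0% = vehicle DMSO and 100% = high DMSO as cytotoxic control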). The note with it: HD-MB03 medulloblastoma cells, stronger effect = higher value.
Test [15] can be described thus: growth inhibition, single agents and combos, UWB1.289, cell-based, BGB or cisplatin combos, synergistic combos for chromothripsis tumors (AID 1671456; in the data active = inhibition above about 80%;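 also: cells exposed to compound for four days; 0% = vehicle DMSO and 100% = killing by high DMSO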). Conditions: UWB1.289 ovarian carcinoma cells, stronger effect = higher value.
A short description of test [16]: growth inhibition, single agents and combos, LFS_MB_2R, cell-based, cisplatin combos, synergistic combos for chromothripsis tumors (AID 1671457; in the data active = inhibition above about 80%;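 also: cells exposed to compound for four days before readout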). Conditions: LFS_MB_2R medulloblastoma cells, stronger effect = higher value.
Test [17] can be described thus: UWB1.289_BRCA1 ovarian cancer growth, cell-based, BGB or cisplatin combinations (AID 1671459; in the data active = inhibition above about 80%). Conditions: UWB1.289 BRCA1 ovarian carcinoma, drug combinations, stronger effect = higher value.
Test [18] can be described thus: drug combination toxicity in non-malignant astrocytes – cell-based, BGB or cisplatin IC20 combos, cytotoxicity control for chromothriptic childhood tumor combination screen (AID 1671460; in the data active = inhibition above about 80%;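 also: cells exposed to compounds for 96 hours before viability readout; 0% = vehicle and 100% = killing control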). Conditions: Human astrocytes, viability inhibition, drug combinations, at 0.5 µM, stronger effect = higher value.
Test [19] in a line: CRL1545 cell growth, single agent and combined, cisplatin and BGB IC20 combos (AID 1671464; in the data active = inhibition above about 80%;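 also: cells exposed to compound for 96 hours before readout; 0% = vehicle DMSO and 100% = high DMSO killing control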). The note with it: CRL1545 osteosarcoma cells, stronger effect = higher value.
A short description of test [20]: chitosan synthesis blockers in C. neoformans – flow cytometry, Cibacron Brilliant Red staining (AID 1347148).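 Also: compound exposure lasted three days at 37 degrees C.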 The note with it: Cryptococcus neoformans chitosan, stronger effect = lower value; at 99.1 µM unless noted.
The mark [21] stands for this setting: measured here: combination with cisplatin, at 0.5 µM.
Setting [22] is: measured here: combination with cisplatin, at 5 µM.

“And” between values parts separate entries of the source, which are not always exact repeats. Equal values may be shown once. Inconclusive results are not listed. For part of these data: Entries with a potency or affinity are not part of this list. The source made the active and inactive calls. Unless noted, no rule for the calls is given here.

In general, inhibition refers to the change of the read-out against control, counted positive when it falls. As usually defined, the viability is a read-out of living cells in per cent, often relative to untreated cells. In general, AC50 refers to the midpoint of the concentration-response curve, whichever way the signal moves.

Plasmodium falciparum protein kinase 6 (PK6, PF3D7_1337100), sequence (Q8IDW1 1-305): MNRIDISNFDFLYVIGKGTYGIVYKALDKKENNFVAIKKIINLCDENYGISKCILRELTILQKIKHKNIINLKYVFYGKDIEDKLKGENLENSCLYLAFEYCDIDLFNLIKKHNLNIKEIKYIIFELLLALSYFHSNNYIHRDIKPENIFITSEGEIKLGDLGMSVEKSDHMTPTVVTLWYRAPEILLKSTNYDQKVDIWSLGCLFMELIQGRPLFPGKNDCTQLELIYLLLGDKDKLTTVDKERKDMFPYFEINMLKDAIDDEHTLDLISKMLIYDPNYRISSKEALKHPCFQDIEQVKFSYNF
Protein kinase 7 (PK7), Plasmodium falciparum 3D7 (PF3D7_0213400), sequence (Q7YTF7 1-343): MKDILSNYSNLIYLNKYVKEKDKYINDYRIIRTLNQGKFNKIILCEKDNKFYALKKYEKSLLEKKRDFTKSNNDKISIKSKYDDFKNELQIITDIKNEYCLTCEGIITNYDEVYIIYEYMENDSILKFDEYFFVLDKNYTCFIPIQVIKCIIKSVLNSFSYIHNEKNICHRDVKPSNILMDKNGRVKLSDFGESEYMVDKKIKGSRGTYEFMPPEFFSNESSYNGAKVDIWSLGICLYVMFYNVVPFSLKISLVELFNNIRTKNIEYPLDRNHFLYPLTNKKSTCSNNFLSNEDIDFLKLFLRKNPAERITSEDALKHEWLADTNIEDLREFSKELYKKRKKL
L-lactate dehydrogenase (Plasmodium falciparum (isolate CDC / Honduras)), sequence (Q27743 whole entry, looked up): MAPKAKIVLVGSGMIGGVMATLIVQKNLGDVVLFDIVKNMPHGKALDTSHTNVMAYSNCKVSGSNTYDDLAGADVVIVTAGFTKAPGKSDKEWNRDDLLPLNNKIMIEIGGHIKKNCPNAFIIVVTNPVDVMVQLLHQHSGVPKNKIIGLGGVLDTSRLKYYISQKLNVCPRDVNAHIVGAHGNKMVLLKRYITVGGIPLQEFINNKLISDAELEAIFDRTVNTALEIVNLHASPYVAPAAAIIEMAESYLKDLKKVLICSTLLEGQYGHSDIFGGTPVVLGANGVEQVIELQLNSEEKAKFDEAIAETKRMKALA
Calcium-dependent protein kinase 1 (Plasmodium falciparum (isolate 3D7)), sequence (P62344 whole entry, looked up): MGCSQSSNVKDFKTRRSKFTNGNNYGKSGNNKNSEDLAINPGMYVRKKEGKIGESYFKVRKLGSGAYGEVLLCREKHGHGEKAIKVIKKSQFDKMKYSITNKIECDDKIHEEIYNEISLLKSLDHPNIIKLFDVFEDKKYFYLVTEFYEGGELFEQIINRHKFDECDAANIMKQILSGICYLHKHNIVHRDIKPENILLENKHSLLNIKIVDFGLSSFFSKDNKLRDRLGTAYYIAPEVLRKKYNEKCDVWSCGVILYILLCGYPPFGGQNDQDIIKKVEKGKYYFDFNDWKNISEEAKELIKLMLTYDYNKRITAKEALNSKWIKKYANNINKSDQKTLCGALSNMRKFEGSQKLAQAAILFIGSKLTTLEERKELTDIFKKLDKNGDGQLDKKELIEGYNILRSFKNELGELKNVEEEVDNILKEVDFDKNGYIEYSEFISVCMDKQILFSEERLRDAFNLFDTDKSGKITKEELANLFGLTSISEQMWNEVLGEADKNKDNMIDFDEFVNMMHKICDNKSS
ATP-dependent translocase ABCB1 (Homo sapiens), sequence (P08183 whole entry, looked up): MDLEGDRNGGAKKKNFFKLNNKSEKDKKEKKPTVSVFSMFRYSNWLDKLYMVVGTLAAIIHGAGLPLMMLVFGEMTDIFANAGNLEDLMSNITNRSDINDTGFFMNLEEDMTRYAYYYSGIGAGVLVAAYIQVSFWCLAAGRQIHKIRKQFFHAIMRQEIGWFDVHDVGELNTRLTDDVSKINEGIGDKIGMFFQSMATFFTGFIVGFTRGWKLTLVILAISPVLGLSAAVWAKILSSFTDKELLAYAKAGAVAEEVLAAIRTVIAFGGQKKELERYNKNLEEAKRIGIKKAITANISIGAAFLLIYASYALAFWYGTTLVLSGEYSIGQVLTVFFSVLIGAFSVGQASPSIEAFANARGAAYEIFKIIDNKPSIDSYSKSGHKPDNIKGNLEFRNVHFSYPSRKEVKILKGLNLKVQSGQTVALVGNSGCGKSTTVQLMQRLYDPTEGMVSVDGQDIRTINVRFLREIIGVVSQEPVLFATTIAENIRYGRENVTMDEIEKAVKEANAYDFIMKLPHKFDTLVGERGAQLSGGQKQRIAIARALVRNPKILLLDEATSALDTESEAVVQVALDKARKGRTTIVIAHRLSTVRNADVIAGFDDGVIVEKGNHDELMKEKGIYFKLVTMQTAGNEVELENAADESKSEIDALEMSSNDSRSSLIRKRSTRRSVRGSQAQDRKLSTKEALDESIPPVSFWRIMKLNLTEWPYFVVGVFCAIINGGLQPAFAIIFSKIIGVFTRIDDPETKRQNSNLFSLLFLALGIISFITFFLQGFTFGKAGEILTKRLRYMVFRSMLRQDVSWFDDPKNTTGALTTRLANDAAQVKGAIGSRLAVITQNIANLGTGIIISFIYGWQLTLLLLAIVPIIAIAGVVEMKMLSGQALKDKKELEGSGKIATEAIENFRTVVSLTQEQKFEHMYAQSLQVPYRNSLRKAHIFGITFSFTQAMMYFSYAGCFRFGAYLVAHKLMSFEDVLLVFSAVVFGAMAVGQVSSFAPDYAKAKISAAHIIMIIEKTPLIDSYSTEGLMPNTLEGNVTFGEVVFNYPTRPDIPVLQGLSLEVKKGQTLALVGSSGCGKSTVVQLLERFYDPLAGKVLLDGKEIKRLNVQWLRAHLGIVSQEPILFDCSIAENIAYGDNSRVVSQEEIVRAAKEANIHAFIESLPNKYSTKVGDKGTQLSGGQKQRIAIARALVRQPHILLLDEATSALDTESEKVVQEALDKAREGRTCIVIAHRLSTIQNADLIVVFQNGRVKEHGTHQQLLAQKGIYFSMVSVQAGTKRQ

For `CCCCCN=C(N)N/N=C/c1c[nH]c2ccc(OC)cc12`, the growth inhibition in [1] is 2% (inactive); in test [3] it was 86% (active). In test [2], the inhibition was -6% (inactive). Also, the parasite load remaining in [4] was 142% (inactive) and 119% (inactive). Also, the viability in [4] was 84.9% and 86.2%. Moreover, the result in test [5], in test [6], in [7], in [8] and in test [9] was inactive.
For the compound `c1ccc([C@H]2CN3CCSC3=N2)cc1`, the fluorescence slope change in test [10] was 63.5% (active). The growth inhibition in test [1] was 1% (inactive); in [3], 93% (active). Besides, the inhibition in test [2] is 5% (inactive). In addition, the result in test [6], in test [7], in test [8] and in [9] was inactive.
Take `CCN(CCO)CCCC(C)Nc1ccnc2cc(Cl)ccc12` (centres undefined): the growth inhibition is 0% (inactive) in test [1] and 99% (active) in test [3]. Also, the inhibition in test [2] was -1% (inactive). Moreover, in test [4], the parasite load remaining is 156% (inactive) and 84.1% (inactive). Further, the viability in test [4] is 88.4% and 102%. Moreover, the result in test [6], in test [7], in test [8], in test [9] and in [11] was inactive.
For the compound `Nc1nc2c(ncn2COCCO)c(=O)[nH]1`, in test [11], the compound was classed as inactive. For the same compound, the inhibition in test [12] (at 0.5 µM) was -33.9% (inactive) and -12.8% (inactive); in test [12] (measured here: combination with BGB IC40, at 0.05 µM), -30% and -19.3%; in test [12] (setting [21]), -22.8% and -6.62%; in [12] (setting [22]), -40.1% and -62.2%; in test [13] (at 0.5 µM), -82.3% (inactive) and -42.2% (inactive); in test [13] (measured here: combination with BGB at IC20, at 0.5 µM), -65.6% and -27.8%. Moreover, the inhibition was -92.2% and -76% in test [13] (measured here: combination with cisplatin at IC20, at 0.5 µM); -9.51% (inactive) and -3.72% (inactive) in test [14] (at 0.5 µM); -2.11% and -3.06% in test [14] (measured here: combo with BGB at IC20, at 0.5 µM); -19.5% and -6.04% in [14] (measured here: combo with cisplatin at IC20, at 0.5 µM); -7.84% (inactive) and 5.52% (inactive) in [15] (at 0.5 µM); -9.01% and -4.82% in test [15] (measured here: inhibition with BGB combination, at 0.05 µM). Moreover, the inhibition is -11.4% and 12.5% in test [15] (measured here: inhibition with cisplatin combination, at 0.05 µM); -16.1% (inactive) and -6.37% (inactive) in test [16] (at 0.5 µM); -14.9% and -19.4% in test [16] (setting [21]); -76% and -8.06% in test [16] (setting [22]); -23.1% and 1.37% in [17] (BGB combination, concentration series, at 5 µM); -9.4% (inactive) and 8.78% (inactive) in test [17] (at 0.5 µM). For the same compound, the inhibition in [17] (cisplatin combination, concentration series, at 5 µM) was -14.8% and -13.6%; in test [18] it was -9.43% (inactive) and 7.59% (inactive); in test [18] (measured here: combo with BGB IC20), -2.39% and 2.09%; in test [18] (measured here: combo with cisplatin IC20), -29.6% and 5.16%; in test [19] (at 0.5 µM) it was -37.7% (inactive) and -21.2% (inactive); in [19] (measured here: with BGB IC20 combination, at 0.5 µM), -17.4% and -24.8%. In addition, the inhibition is -51.3% and -21.4% in [19] (measured here: with cisplatin IC20 combination, at 0.5 µM); -59.2% and 3.53% in [19] (single agent, at 0.05 µM); -38.1% and -22.9% in test [19] (single agent, at 5 µM).
With `CCOC(=O)[C@H](CCc1ccccc1)N[C@H]1CCc2ccccc2N(CC(=O)O)C1=O`, in [4], the parasite load remaining was 126% (inactive) and 36.1% (inactive) and 94.6% (inactive); the viability is 90.1% and 91.8% and 66.1%. In addition, in [5], the z-score is -0.908 (inactive). Further, in [11], the AC50 is 10.5 µM (active).
As to `CC[C@H](C)C(=O)O[C@H]1C[C@@H](C)C=C2C=C[C@H](C)[C@H](CC[C@@H]3C[C@@H](O)CC(=O)O3)[C@H]21`, the fluorescence slope change in [10] was 166% (active). Also, the fold fluorescence in test [20] was 4.35 [at 123.6 µM] (inactive).
Consider `c1ccc(CC2=NCCN2)cc1`, for which the growth inhibition is 0% (inactive) in test [1] and 94% (active) in test [3]. Also, in test [2], the inhibition was -3% (inactive). Moreover, the result in [6], in [7], in [8] and in test [9] was inactive.

Values taken from PubChem BioAssay.
